# Source: PubChem BioAssay (NCI)
# Compounds without any hit were thinned out: in the full panel of roughly 79,000, 15% have a hit. A number with no mark means an inactive call. The source made the active and inactive calls. Cut-off read from the data, not from the text of the source: active = growth inhibition above about 70%; inactive = the rest.
# Experiment: NCI Yeast Anticancer Drug Screen. Data for the bub3 strain (AID 167)
# Settings: S. cerevisiae bub3 mutant strain, at 50.0 µM, active compounds read high
# Procedure, shortened: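 Readout: yeast growth inhibition, expressed relative to vehicle-only wells. The test organism is a mutant strain from a panel with lesions in DNA repair or checkpoint genes.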
row,Structure (SMILES),growth inhibition
1,O=C(CCC(=O)Nc1cc(Cl)ccc1Cl)CC(=O)c1ccc([N+](=O)[O-])cc1,-2%
2,NC1C2CC3CC1CC(C2)O3 (stereo not given),7.45%
3,O=C(O)C(Br)C(Br)C(=O)Nc1cccc2ccccc12 (stereo not given),98.9% (active)
4,CC(C)[C@@]12O[C@@H]1CC13OC1[C@@H](O)CC[C@@]32O (stereo not given in full),-6.25%
5,O=C1C=C(C2CCCCC2)C(=O)c2ccccc21,58.5%
6,Cc1ccc(N=C(NN(C)C)C(c2ccccc2)c2ccccc2)cc1,15.4%
7,CC(CS(C)(=O)=O)S(=O)(=O)O (stereo not given),-14.7%
8,Cc1ccc(N=NN(C)C)cc1,1.55%
9,COc1cc(NC(=O)CCN2CCOCC2)c2ncccc2c1,18.9%
10,FC(F)(F)c1cccc(C2SCc3nc4ccccc4n32)c1 (stereo not given),23.9%
11,O=c1c(Cl)c(Cl)cnn1-c1ccc([N+](=O)[O-])cc1[N+](=O)[O-],-0.65%
12,CN(C)/C(=N\N=C(/c1ccc(Cl)cc1)N(C)C)c1ccc(Cl)cc1,-11.1%
13,Cc1c(C)c(C)c(CN2CC(=O)c3ccccc3C2=O)c(C)c1C,10.6%
14,C[n+]1nc([O-])oc1-c1ccccc1,-4.6%
15,Cc1[nH]c2ccccc2c1-c1cc(-c2cc(-c3c(C)[nH]c4ccccc34)nc(N)n2)nc(N)n1,-11.3%
16,COc1cccc(/C=C2\C(=O)N(C(=O)Cc3ccccc3)N=C2C)c1,-14.8%
17,OCCOc1ccc(OCCO)cc1,9.9%
18,CCCCNC(C)=O,-0.95%
19,OC(Cc1cccnc1)(c1ccccc1)c1ccccc1,-13.9%
20,COC(=O)C1(CCSc2ccccc2)CCCC1=O (stereo not given),27%

row,Structure (SMILES),growth inhibition
1,CCCCN(CCCC)C(=N)c1cccc(OC)c1,2.75%
2,O=[N+]([O-])c1ccc(N/N=C2\C=C(c3ccccc3)C(c3ccccc3)C2)c([N+](=O)[O-])c1 (stereo not given),96.8% (active)
3,S=C(Nc1ccccc1)N1N=C2c3ccccc3CC[C@H]2[C@@H]1c1ccccc1,-28.2%
4,CCCCCCCCCCCCCCCCNc1nc(=O)n(C2CC(O)C(COP(=O)(O)OC3CC(n4cc(F)c(=O)[nH]c4=O)OC3CO)O2)cc1F (stereo not given),-42.6%
5,COc1cc2c(SCCN(C)C)nc3ccccc3c2c2ccccc12,91.5% (active)
6,C=C(C)CBr,-5.45%
7,O=C1Cn2c(cc(=O)c3ccccc32)O1,9.8%
8,CC1=CC(=O)C(c2ccccc2)CC1 (stereo not given),-0.75%
9,CC(C#N)(CCl)OS(=O)(=O)CCCl (stereo not given),48.7%
10,Cc1ccc(NC(=O)CCC(=O)C2Cc3ccccc3C2=O)cc1C (stereo not given),1.65%
11,CCOC(=O)c1ccc(NC(=O)Oc2ccc(SC)cc2)cc1,23.4%
12,O=[N+]([O-])Cc1ccc(Cl)cc1,-19.7%
13,CCOc1ccc2nc(NC(=O)C(=O)C(C(=O)c3ccccc3F)C3OC(=O)c4ccccc43)sc2c1 (stereo not given),-1.2%
14,Nc1cccc2nsnc12,-5.05%
15,CCOC(=O)C[N+]1(C)CCC(O)CC1 (stereo not given),16.6%
16,C/C=C\C(=O)OCC(C)COC(=O)/C=C/C (stereo not given),2.65%
17,O=c1c2ccccc2c2ccccc2n1C(c1ccccc1)c1ccccc1,-11.5%
18,CC(C)C(=O)Nc1ccc([N+](=O)[O-])cc1,-36%
19,Oc1c2cccc1Cc1cccc3c1OCCOCCOCCOCCOc1c(cccc1Cc1cccc(c1O)C3)C2,12.4%
20,CCN(CC)Cc1ncccc1O,-5.8%
